Test results as given in PubChem BioAssay.
Calls of active or inactive are those of the source. Unless noted, no rule for the calls is given here.

Tests used:
[1] = resazurin metabolic signal in HepG2 cells – cell-based, resazurin fluorescence, 24 h, PK04 Diversity Set, profiling panel (AID 1172); conditions: HepG2 viability, higher = more signal; also: test concentration not given here
[2] = budding yeast growth changes without added modifier – OD600, strain BY4716, 24 h, basal condition, primary screen (AID 1173); conditions: S. cerevisiae BY4716 growth, OD600, 24 h; higher = more signal, called active from +8 up or from −8 down
[3] = viability profiling in MM1S myeloma cells – cell-based, resazurin fluorescence, basal, 24 h, PK04 Diversity Set, profiling panel (AID 1174); conditions: higher = more signal, called active from +8 up or from −8 down;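 also: MM1S multiple myeloma cell line; test concentration not given here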
[4] = molecular target: Dihydroorotate dehydrogenase (quinone), mitochondrial (Plasmodium falciparum (isolate 3D7)) (UniProt Q08210); test: inhibition of P. falciparum DHODH – biochemical, C-terminal His tag, absorbance 600 nm, primary screen (AID 1175); conditions: PfDHODH enzyme, DCIP absorbance 600 nm; higher = more signal, called active from +8 up or from −8 down;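 also: recombinant parasite enzyme with a five histidine tag at its C terminus; test concentration not given here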
[5] = inhibition of PAO1 biofilm formation – strain PAO1, LB-PBS medium, absorbance 600 nm, primary screen (AID 1176); also: test concentration not given here; conditions: P. aeruginosa PAO1 growth/biofilm, A600, 12 h; higher = more signal
[6] = growth modulation of vineyard yeast isolate – strain RM11-1a, OD600, basal, 24 h, primary screen (AID 1177);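 also: cultures grown under basal conditions with no added stressor; test concentration not given here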; conditions: S. cerevisiae RM11-1a growth, OD600, 24 h; higher = more signal, called active from +8 up or from −8 down
[7] = growth of efflux-deficient E. coli DRC39 – strain DRC39, OD650, 24 h, E. coli filamentation inducers, primary screen (AID 1178);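 also: growth measured as culture turbidity by optical density at 650 nm; test concentration not given here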; conditions: E. coli DRC39 acrAB, higher = more signal, called active from +8 up or from −8 down
[8] = growth of efflux-deficient E. coli DRC39 – strain DRC39, OD650, 48 h, E. coli filamentation inducers, primary screen (AID 1179);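 also: screen aims at cell division blockers that make cells filament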; conditions: E. coli DRC39 delta-acrAB growth, higher = more signal, called active from +8 up or from −8 down
[9] = viability profiling in RPMI8226 myeloma cells – cell-based, resazurin fluorescence, basal, 24 h, PK04 Diversity Set, profiling panel (AID 1180); conditions: higher = more signal;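 also: RPMI8826 multiple myeloma cell line at 5000 cells per well; test concentration not given here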
[10] = molecular target: E3 ubiquitin-protein ligase XIAP (Homo sapiens) (UniProt P98170); test: small molecules binding XIAP protein – biophysical, small-molecule microarray, fluorescence 635 nm, primary screen (AID 1181); conditions: higher = more signal;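 also: score merges 667 nm emission and signal to noise over triplicate slides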
Chain of E3 ubiquitin-protein ligase XIAP (Homo sapiens) (P98170 whole entry, looked up): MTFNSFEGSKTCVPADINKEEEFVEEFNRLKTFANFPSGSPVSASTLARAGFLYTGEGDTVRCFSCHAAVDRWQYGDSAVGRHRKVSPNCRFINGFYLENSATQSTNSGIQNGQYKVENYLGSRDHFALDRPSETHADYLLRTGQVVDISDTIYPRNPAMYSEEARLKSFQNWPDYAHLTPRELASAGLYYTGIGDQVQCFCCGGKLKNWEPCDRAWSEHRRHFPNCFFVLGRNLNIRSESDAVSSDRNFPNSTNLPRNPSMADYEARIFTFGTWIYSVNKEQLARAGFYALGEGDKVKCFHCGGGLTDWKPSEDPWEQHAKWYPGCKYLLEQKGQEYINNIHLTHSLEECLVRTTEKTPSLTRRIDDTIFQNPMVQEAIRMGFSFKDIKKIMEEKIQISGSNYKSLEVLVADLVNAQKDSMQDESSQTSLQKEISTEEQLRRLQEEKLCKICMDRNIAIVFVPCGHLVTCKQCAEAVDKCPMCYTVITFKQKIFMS

Chain of Dihydroorotate dehydrogenase (quinone), mitochondrial (Plasmodium falciparum (isolate 3D7)) (Q08210 whole entry, looked up): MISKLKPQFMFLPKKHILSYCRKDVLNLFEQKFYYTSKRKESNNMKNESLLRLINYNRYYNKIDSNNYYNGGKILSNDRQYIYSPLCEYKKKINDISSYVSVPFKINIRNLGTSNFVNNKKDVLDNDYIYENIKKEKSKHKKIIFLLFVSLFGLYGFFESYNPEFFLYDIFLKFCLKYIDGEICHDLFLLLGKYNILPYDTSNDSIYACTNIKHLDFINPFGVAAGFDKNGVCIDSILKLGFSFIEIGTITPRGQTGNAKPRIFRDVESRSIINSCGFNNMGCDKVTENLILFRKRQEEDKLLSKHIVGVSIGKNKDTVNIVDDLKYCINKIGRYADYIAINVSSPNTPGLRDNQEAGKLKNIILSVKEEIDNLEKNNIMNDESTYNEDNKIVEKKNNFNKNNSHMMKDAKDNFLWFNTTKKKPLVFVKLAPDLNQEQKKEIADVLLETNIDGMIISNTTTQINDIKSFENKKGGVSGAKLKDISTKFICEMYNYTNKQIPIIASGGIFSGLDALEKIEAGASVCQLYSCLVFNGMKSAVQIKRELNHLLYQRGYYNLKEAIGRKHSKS

Row | SMILES | z-score [1] | z-score [2] | z-score [3] | composite z-score [4] | z-score [5] | z-score [6] | z-score [7] | z-score [8] | z-score [9] | composite z-score [10]
1 | CCOC(=O)[C@H](Cc1ccccc1)NC(=O)CCC1CC(OC(=O)NCc2ccc3c(c2)OCO3)CC2(CCCC(COC(=O)NCCC(C)C)O2)O1 (stereo not given in full) | -0.341 | -0.426 (inactive) | 0.812 (inactive) | 0.55 (inactive) | -1.17 (inactive) | 0.895 (inactive) | 0.308 (inactive) | 0.249 (inactive) | 0.75 | -0.0559
2 | CC(CCN1CCCCc2nc(C)c(C)cc21)=NOC[C@@H](O)COCc1ccco1 | -0.862 | -0.0954 (inactive) | -0.399 (inactive) | -0.441 (inactive) | -0.16 (inactive) | 0.0681 (inactive) | -0.0051 (inactive) | 0.562 (inactive) | -0.688 | 0.0251
3 | COC(=O)[C@H](C)NC(=O)CCC1CC(OC(=O)NCc2ccc3c(c2)OCO3)CC2(CCCC(COC(=O)NCc3cccc(C(F)(F)F)c3)O2)O1 (stereo not given in full) | -0.443 | -0.817 (inactive) | 0.374 (inactive) | -0.303 (inactive) | 0.484 (inactive) | -0.476 (inactive) | 0.298 (inactive) | 0.079 (inactive) | 0.459 | 0.0566
4 | Cn1c(=O)n2n(c1=O)[C@H]1[C@H](O)[C@@H]3O[C@@H]3C(=O)[C@H]1CC2 | -0.12 | 0.243 (inactive) | -0.871 (inactive) | 0.438 (inactive) | -0.343 (inactive) | 0.723 (inactive) | 0.463 (inactive) | 0.166 (inactive) | -0.52 | 0.0799
5 | CO[C@H]1COC(=O)[C@@H](C)COC(=O)[C@H](COCc2ccccc2)NC(=O)CC=C[C@H]1C | -0.238 | -1.58 (inactive) | 0.671 (inactive) | 0.604 (inactive) | -0.543 (inactive) | 0.085 (inactive) | 1.05 (inactive) | -0.997 (inactive) | 0.267 | 0.227
6 | CCO[C@H](c1cc(OC)cc([N+](=O)[O-])c1OC)[C@H](C)C=CCC(=O)OC | -0.0508 | -2.19 (inactive) | -1.43 (inactive) | -0.278 (inactive) | 0.18 (inactive) | 0.343 (inactive) | 0.884 (inactive) | 0.38 (inactive) | -0.622 | 0.601
7 | COC(=O)NCC=Cc1nc(CCCO)co1 | -0.0091 | 0.41 (inactive) | -0.295 (inactive) | -0.706 (inactive) | -0.245 (inactive) | 0.414 (inactive) | 0.107 (inactive) | 0.438 (inactive) | -0.626 | -0.117
8 | CCN1C(=O)[C@H]2[C@H]3[C@H](O)[C@H](O)CC(=NNC(=O)OCc4ccc(OC)cc4)[C@@H]3CC[C@H]2C1=O | -0.295 | 0.303 (inactive) | -0.938 (inactive) | -0.367 (inactive) | -0.708 (inactive) | -1.33 (inactive) | -0.154 (inactive) | -0.0457 (inactive) | -0.381 | -0.0416
9 | COC(=O)[C@@H]1CC[C@H](C)[C@@H](c2ccc(C)cc2)N1C(=O)c1ccc(C=NO[C@@H]2O[C@H](COC(C)=O)[C@@H](OC(C)=O)[C@H](OC(C)=O)[C@H]2OC(C)=O)cc1 | -0.124 | 0.786 (inactive) | 0.952 (inactive) | -2.7 (inactive) | -0.172 (inactive) | 0.178 (inactive) | -1.44 (inactive) | -1.65 (inactive) | 0.369 | 0.0131
10 | COc1ccc(O[C@H]2C=C[C@@H](c3ccccc3)O[C@@H]2CON=C2[C@H]3CCn4c(=O)n(-c5ccccc5)c(=O)n4[C@H]3[C@H](O)[C@@H]3O[C@H]23)cc1 | -1.63 | 0.422 (inactive) | -2.53 (inactive) | -0.268 (inactive) | -0.0417 (inactive) | 0.0056 (inactive) | 0.694 (inactive) | 0.731 (inactive) | -1.92 | -0.403
11 | CO[C@H]1COC(=O)CCC[C@@H](C)[C@H](OC)COC(=O)[C@@H](C)NC(=O)CC=C[C@@H]1C | 0.0039 | 0.315 (inactive) | 0.77 (inactive) | -2.33 (inactive) | -1.46 (inactive) | -1.07 (inactive) | -1 (inactive) | -0.345 (inactive) | 0.0228 | -0.138
12 | COc1ccc(COC(=O)NN=C2C[C@@H](O)[C@@H](O)[C@@H]3[C@@H]4C(=O)N(c5cccc(Oc6ccccc6)c5)C(=O)[C@@H]4CC[C@@H]23)cc1 | 0.702 | 0.968 (inactive) | 0.106 (inactive) | 0.861 (inactive) | -0.282 (inactive) | 1.65 (inactive) | -0.401 (inactive) | -0.587 (inactive) | 0.45 | -0.22
13 | CC(=O)OC[C@H]1O[C@H](C#Cc2ccccc2)C=C[C@@H]1OC(C)=O | -0.153 | -2.26 (inactive) | -5.37 (inactive) | -0.0765 (inactive) | -0.339 (inactive) | -0.14 (inactive) | 0.731 (inactive) | 0.414 (inactive) | -2.61 | -0.13
14 | CC(C)=CCCC(C)=CCON=C1C[C@@H](O)[C@@H](O)[C@@H]2[C@@H]3C(=O)N(Cc4ccccc4)C(=O)[C@@H]3CC[C@@H]12 | 1.42 | -0.404 (inactive) | 0.772 (inactive) | 0.317 (inactive) | -0.143 (inactive) | 0.581 (inactive) | 0.593 (inactive) | 1.01 (inactive) | 0.97 | -0.121
15 | C#CCCCON=C1C[C@@H](O)[C@@H](O)[C@@H]2[C@@H]3C(=O)N(C(C)(C)C)C(=O)[C@@H]3CC[C@@H]12 | -0.202 | 0.595 (inactive) | -1.24 (inactive) | 0.289 (inactive) | 0.0001 (inactive) | 0.438 (inactive) | -0.35 (inactive) | -0.278 (inactive) | 0.0444 | -0.0939
16 | CC(C)CON=C1C[C@@H](O)[C@@H](O)[C@@H]2[C@@H]3C(=O)N(c4ccc(F)cc4F)C(=O)[C@@H]3CC[C@H]12 | 0.806 | -0.406 (inactive) | 0.686 (inactive) | -0.223 (inactive) | 0.246 (inactive) | -0.554 (inactive) | 0.404 (inactive) | -0.382 (inactive) | 0.17 | -0.138
17 | COc1cccc([C@H]2Oc3ccc(OC)cc3C(=NOC[C@@H](O)COCc3ccco3)[C@@H]2O)c1 | -0.949 | -1.38 (inactive) | -1.19 (inactive) | -1.58 (inactive) | -0.254 (inactive) | -2.29 (inactive) | 0.0207 (inactive) | -0.947 (inactive) | -0.825 | 0.0785
18 | COC(=O)[C@@H]1CC[C@H](C)[C@@H](c2ccc(C)cc2)N1C(=O)c1ccc(C=NO[C@@H](C)c2cn([C@H](CO)Cc3ccccc3)nn2)cc1 | -1.27 | -0.476 (inactive) | -1.93 (inactive) | -1.41 (inactive) | 0.171 (inactive) | 1.35 (inactive) | 0.836 (inactive) | 0.161 (inactive) | -1.16 | -0.102
19 | CC1O[C@H]2C3=C(C(=O)[C@@H]4O[C@@H]4[C@H]3O)[C@@H]1C1[C@@H](C)OC=C3[C@H](O)C4O[C@@H]4C(=NOCc4ccccc4)[C@]312 (stereo not given in full) | -1.04 | -0.456 (inactive) | -4.85 (inactive) | 0.0953 (inactive) | -0.364 (inactive) | 0.543 (inactive) | 0.158 (inactive) | -0.123 (inactive) | -2.84 | 0.215
20 | Cc1ccc(S(=O)(=O)N[C@H]2COC(=O)CC=C[C@H](C)[C@@H](NS(=O)(=O)c3ccc(C)cc3)COC(=O)CC=C[C@@H]2C)cc1 | -0.0933 | 1.32 (inactive) | 0.418 (inactive) | -0.069 (inactive) | -0.585 (inactive) | 1.34 (inactive) | 0.455 (inactive) | 0.614 (inactive) | 0.0846 | -0.146
21 | CC=CC1=C(CO)C(=O)[C@@H]2O[C@@H]2C1=O | -0.714 | -1.37 (inactive) | -1.58 (inactive) | 0.324 (inactive) | 0.827 (inactive) | -1.22 (inactive) | 0.246 (inactive) | 0.537 (inactive) | -0.875 | -0.0498
22 | CC(C)CON=C1C[C@@H](O)[C@@H](O)[C@@H]2[C@@H]3C(=O)N(C[C@@H]4CCCO4)C(=O)[C@@H]3CC[C@@H]12 | -0.192 | 0.526 (inactive) | 0.22 (inactive) | -0.223 (inactive) | 0.152 (inactive) | -0.541 (inactive) | 0.276 (inactive) | 0.663 (inactive) | 1.15 | -0.266
23 | CO[C@H]1COC(=O)CC=C[C@H](C)[C@@H](OC)COC(=O)[C@@H](C)COC(=O)CC=C[C@@H]1C | -0.0033 | -1.2 (inactive) | 0.277 (inactive) | 0.151 (inactive) | -0.92 (inactive) | -0.288 (inactive) | 0.224 (inactive) | -0.979 (inactive) | 0.721 | -0.142
24 | CCC(=O)[C@@]1(O)C(=O)N2C(=C3C(=O)OCC[C@@H]31)N(Cc1ccccc1)C(C)=C(C(=O)OC)[C@H]2c1ccccc1 | -0.207 | -0.235 (inactive) | 0.327 (inactive) | -1.41 (inactive) | 0.936 (inactive) | 0.273 (inactive) | 0.533 (inactive) | -0.247 (inactive) | -0.557 | -0.175
25 | CO[C@H]1COC(=O)CC=C[C@@H](C)[C@H](OC)COC(=O)[C@@H]2CCCN2C(=O)CC=C[C@@H]1C | 0.251 | -1.87 (inactive) | 0.616 (inactive) | 0.52 (inactive) | -0.638 (inactive) | -0.055 (inactive) | 0.601 (inactive) | 0.53 (inactive) | 0.136 | 0.196
26 | C#CCCCON=C1C[C@@H](O)[C@@H](O)[C@@H]2[C@@H]3C(=O)N(CCC(=O)OCC)C(=O)[C@@H]3CC[C@H]12 | -1.1 | -4.65 (inactive) | -0.307 (inactive) | -0.937 (inactive) | -0.191 (inactive) | -1.71 (inactive) | 0.0851 (inactive) | 0.1 (inactive) | -0.192 | -0.232
